According to PubChem BioAssay (NCI):
This is part of a sample that, as a whole, favours compounds with a hit. Of some 83,000 tested, about 20% had one in any assay.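 Note: values are percent growth. 100 is the growth of untreated cells, values between 100 and 0 indicate rising inhibition; between -100 and 0 indicates cell death.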 Activity calls are given as the source filed them. Rule for the calls: active = growth percent below 10; inactive = the rest.

Tests used:
Assay in all cases: NCI-60 one-dose screen, 48 h (100 = growth as untreated, 0 = no growth, -100 = all killed)
Details in all cases: 10 µM unless noted
NCI-H23 lung = test system: NCI-H23 lung
NCI-H226 lung = test system: NCI-H226 lung
NCI-H322M lung = test system: NCI-H322M lung
HOP-62 NSCLC = test system: HOP-62 NSCLC
NCI-H460 lung = test system: NCI-H460 lung
HOP-92 NSCLC = test system: HOP-92 NSCLC
NCI-H522 lung = test system: NCI-H522 lung
A549/ATCC NSCLC = test system: A549/ATCC NSCLC
786-0 renal = test system: 786-0 renal
COLO 205 colon = test system: COLO 205 colon

Measured: growth

CN(C)C1CCN(C(=O)c2ccc(NC(=O)Nc3ccc(-c4nc(N5CCOCC5)nc(N5CCOCC5)n4)cc3)cc2)CC1
active: NCI-H23 lung 8.52% [2.5 µM] | NCI-H226 lung -18.2% [2.5 µM] | NCI-H322M lung -30.3% [2.5 µM] | HOP-62 NSCLC -21.5% [2.5 µM] | NCI-H460 lung 6.4% [2.5 µM] | HOP-92 NSCLC -32% [2.5 µM] | NCI-H522 lung 8.88% [2.5 µM] | A549/ATCC NSCLC -25.2% [2.5 µM] | 786-0 renal -10.7% [2.5 µM] | COLO 205 colon -31.4% [2.5 µM]

CN(C)CCOC(=O)Nc1nc2ccc(Sc3ccccc3)cc2[nH]1
inactive: NCI-H23 lung 44% | NCI-H226 lung 61.8% | NCI-H322M lung 36.9% | HOP-62 NSCLC 29.1% | NCI-H460 lung 13% | HOP-92 NSCLC 41.8% | A549/ATCC NSCLC 38.7% | 786-0 renal 42.2%
active: NCI-H522 lung -24% | COLO 205 colon 8.53%

Cn1ccnc1C(=O)/C=C/c1ccc(CC(=O)Nc2ccc(C(F)(F)F)cc2)cc1
inactive: NCI-H23 lung 19.4% | NCI-H226 lung 48.5% | HOP-92 NSCLC 38.3%
active: NCI-H322M lung 6.96% | HOP-62 NSCLC -33.7% | NCI-H460 lung -0.126% | NCI-H522 lung -3.98% | A549/ATCC NSCLC 6.44% | 786-0 renal 1.74% | COLO 205 colon 5.87%

CCCNC(=O)c1cn2ncnc(Nc3cc(C(=O)NC4CC4)ccc3C)c2c1C
inactive: NCI-H23 lung 24.6% | NCI-H226 lung 42.1% | NCI-H322M lung 47.5% | HOP-62 NSCLC 81.1% | NCI-H460 lung 66.8% | HOP-92 NSCLC 74.6% | NCI-H522 lung 79.1% | A549/ATCC NSCLC 63.3% | 786-0 renal 99% | COLO 205 colon 88.9%

Cc1cc(NCC(=O)Nc2ccc(-c3nc4ccccc4s3)cc2)no1
inactive: NCI-H23 lung 82.8% | NCI-H226 lung 91% | NCI-H322M lung 102% | HOP-62 NSCLC 111% | NCI-H460 lung 103% | HOP-92 NSCLC 100% | NCI-H522 lung 82.1% | A549/ATCC NSCLC 92.3% | 786-0 renal 102% | COLO 205 colon 108%

C#Cc1cccc(Nc2ncnc3cc(OC)c(OCCCCCCC(=O)NO)cc23)c1
active: NCI-H23 lung -31.4% | NCI-H226 lung -10.9% | NCI-H322M lung -8.88% | HOP-62 NSCLC -37.5% | NCI-H460 lung 1.24% | HOP-92 NSCLC -26.4% | NCI-H522 lung -58.2% | A549/ATCC NSCLC -32.8% | 786-0 renal -15.4% | COLO 205 colon -65%

FC(F)c1nc2ccccc2n1-c1nc(N2CCOCC2)nc(N2CCOCC2)n1
active: NCI-H23 lung 0.202% | NCI-H226 lung -3.17% | NCI-H322M lung -22.6% | HOP-62 NSCLC -15.1% | NCI-H460 lung 7.27% | HOP-92 NSCLC -32.2% | NCI-H522 lung -1.95% | A549/ATCC NSCLC -17.2% | 786-0 renal -32.8% | COLO 205 colon -25.1%

CN1CCC(COc2cnc(-c3cccc(Cn4nc(-c5cccc(C#N)c5)ccc4=O)c3)nc2)CC1
active: COLO 205 colon -60.3%
inactive: NCI-H23 lung 62.5% | NCI-H226 lung 92.2% | NCI-H322M lung 88.7% | HOP-62 NSCLC 45.7% | NCI-H460 lung 52.4% | HOP-92 NSCLC 72.2% | NCI-H522 lung 25.5% | A549/ATCC NSCLC 48.1% | 786-0 renal 61.9%

c1ccc2c(c1)CCN(NCCN1CCCC1)C2
inactive: NCI-H23 lung 86.7% | NCI-H226 lung 88.8% | NCI-H322M lung 98.2% | HOP-62 NSCLC 75.4% | NCI-H460 lung 107% | HOP-92 NSCLC 80.4% | NCI-H522 lung 91.3% | A549/ATCC NSCLC 85.5% | 786-0 renal 101% | COLO 205 colon 91.8%

O=C1NC(=O)[C@@H](c2cn3c4c(cccc24)CCC3)[C@@H]1c1c[nH]c2ccccc12
inactive: NCI-H23 lung 32.5% | NCI-H226 lung 57% | NCI-H322M lung 41.9% | HOP-92 NSCLC 31% | 786-0 renal 21.5%
active: HOP-62 NSCLC 5.24% | NCI-H460 lung 5.41% | NCI-H522 lung -0.0655% | A549/ATCC NSCLC 6.25% | COLO 205 colon -57.3%

CC(=O)O[C@]1(C)C[C@H](O)[C@]2(O)C=CO[C@H](O[C@@H]3O[C@H](CO)[C@@H](O)[C@H](O)[C@H]3O)[C@@H]21
inactive: NCI-H23 lung 99.3% | NCI-H226 lung 96.7% | NCI-H322M lung 101% | HOP-62 NSCLC 95.2% | NCI-H460 lung 110% | HOP-92 NSCLC 129% | NCI-H522 lung 95.4% | A549/ATCC NSCLC 105% | 786-0 renal 93.2% | COLO 205 colon 108%

CO[C@H]1C[C@@H]2CC[C@@H](C)[C@@](O)(O2)C(=O)C(=O)N2CCCC[C@H]2C(=O)O[C@H]([C@H](C)C[C@@H]2CC[C@@H](OP(C)(C)=O)[C@H](OC)C2)CC(=O)[C@H](C)/C=C(\C)[C@@H](O)[C@@H](OC)C(=O)[C@H](C)C[C@H](C)\C=C/C=C/C=C/1C
inactive: NCI-H23 lung 57.5% | NCI-H226 lung 40.9% | NCI-H322M lung 54.5% | HOP-62 NSCLC 28.5% | NCI-H460 lung 40.4% | NCI-H522 lung 31.8% | A549/ATCC NSCLC 34.6% | 786-0 renal 53.3% | COLO 205 colon 52.6%

O=C(Cc1ccccc1)Nc1nnc(NC2CCN(c3nnc(NC(=O)Cc4ccccc4)s3)CC2)s1
inactive: NCI-H23 lung 96.1% | NCI-H226 lung 98.7% | NCI-H322M lung 35.3% | HOP-62 NSCLC 75.9% | NCI-H460 lung 93.3% | NCI-H522 lung 72.5% | A549/ATCC NSCLC 34.4% | 786-0 renal 89% | COLO 205 colon 90.1%

CCN(CCCOc1ccc2c(Nc3cc(CC(=O)Nc4cccc(F)c4)[nH]n3)ncnc2c1)CCOP(=O)(O)O
inactive: NCI-H23 lung 73.4% | NCI-H226 lung 93.8% | NCI-H322M lung 68.5% | HOP-62 NSCLC 56.7% | NCI-H460 lung 45% | NCI-H522 lung 44% | A549/ATCC NSCLC 44.1% | 786-0 renal 86.5%
active: COLO 205 colon -7.95%

O=C1C=CC2(NN=C(c3ccccc3)N2c2ccc(Cl)cc2)c2cccc(O)c21 (stereo not drawn)
inactive: NCI-H23 lung 13.6% | NCI-H226 lung 60.5% | NCI-H322M lung 89.5% | HOP-62 NSCLC 26.5% | NCI-H460 lung 64.3% | NCI-H522 lung 51.1% | A549/ATCC NSCLC 22.3% | 786-0 renal 93.4% | COLO 205 colon 94.5%

O=c1sn(-c2cccc3ccccc23)c(=O)n1Cc1ccccc1
inactive: NCI-H23 lung 100% | NCI-H226 lung 96.8% | NCI-H322M lung 102% | HOP-62 NSCLC 76.6% | NCI-H460 lung 101% | NCI-H522 lung 74.4% | A549/ATCC NSCLC 70.7% | 786-0 renal 107% | COLO 205 colon 89.8%

Nc1c2c(c(O)c3c1=C(CO)C=N3)=NCCS2=O (stereo not drawn)
inactive: 786-0 renal 36.1%
active: NCI-H23 lung -33.4% | NCI-H226 lung -52.2% | NCI-H322M lung -95.1% | HOP-62 NSCLC -52.7% | NCI-H460 lung -61.7% | NCI-H522 lung -46.9% | A549/ATCC NSCLC -42.4% | COLO 205 colon -75.1%

O=C1NC(=O)/C(=C/c2ccc3nccc(-c4ccncc4)c3c2)S1
active: NCI-H23 lung -17.4% | NCI-H226 lung -54.5% | NCI-H322M lung -50.8% | HOP-62 NSCLC -36.1% | NCI-H460 lung -2.65% | NCI-H522 lung -95.6% | A549/ATCC NSCLC -51.8% | 786-0 renal -41.6% | COLO 205 colon -56.6%

CC(C)(C)C(=O)OCOP(=O)(OCOC(=O)C(C)(C)C)C1CCCN(OC(=O)c2ccccc2)C1=O (stereo not drawn)
inactive: NCI-H23 lung 16.8% | NCI-H226 lung 34.9% | NCI-H322M lung 21.2% | HOP-62 NSCLC 22.8% | NCI-H460 lung 15.6% | NCI-H522 lung 12.9% | A549/ATCC NSCLC 24.6% | 786-0 renal 17.8% | COLO 205 colon 14.3%

COc1cc(-c2cc(-c3ccc(Nc4ccnc5cc(Cl)ccc45)cc3)nc(N3CCOCC3)n2)cc(OC)c1OC
active: NCI-H23 lung 0.48% | HOP-62 NSCLC -39.1% | NCI-H460 lung -43.9% | NCI-H522 lung -23.7% | A549/ATCC NSCLC -30.7% | 786-0 renal -65.5%
inactive: NCI-H226 lung 92.3% | NCI-H322M lung 28.9% | COLO 205 colon 32.4%

C=CCC(=O)N[C@H](/C=C/C(=O)O)Cc1ccc(-c2cc(Cl)cc(Cl)c2)cc1
inactive: NCI-H23 lung 92.7% | NCI-H226 lung 86.2% | NCI-H322M lung 101% | HOP-62 NSCLC 82% | NCI-H460 lung 99.6% | NCI-H522 lung 70.7% | A549/ATCC NSCLC 76.9% | 786-0 renal 98.4% | COLO 205 colon 95.7%

Clc1ccc(/C=C/c2cc(N3CCOCC3)c3cc(Cl)c(Cl)cc3n2)cc1
inactive: NCI-H23 lung 100% | NCI-H226 lung 85.5% | NCI-H322M lung 94.3% | HOP-62 NSCLC 122% | NCI-H460 lung 95% | A549/ATCC NSCLC 79.9% | COLO 205 colon 98.1%
active: NCI-H522 lung -43.7% | 786-0 renal -11%

CCCS(=O)(=O)Nc1ccc(F)c(C(=O)c2c[nH]c3ncc(-c4ccc(Cl)cc4)cc23)c1F
inactive: NCI-H23 lung 56% | NCI-H226 lung 57.2% | NCI-H322M lung 27.8% | HOP-62 NSCLC 34.8% | NCI-H460 lung 17.3% | NCI-H522 lung 28.9% | A549/ATCC NSCLC 25.6% | 786-0 renal 19%

CC(C)CC(=O)Nc1n[nH]c2c1CN(C(=O)C1CCN(C)CC1)C2(C)C
inactive: NCI-H322M lung 24.4%
active: NCI-H23 lung 0.542% | NCI-H226 lung 7.08% | HOP-62 NSCLC -14.3% | NCI-H460 lung 7.12% | NCI-H522 lung -27.9% | A549/ATCC NSCLC 7.25% | 786-0 renal 3.99% | COLO 205 colon -76.4%

C=CCCCC(=O)CCC(=O)OCC1O[C@@H](O[C@@H]2C(O)[C@@H](OC(C)=O)C(C)O[C@H]2O[C@H](CC=C)CCCCC)C(O)[C@@H](OC(=O)/C(C)=C/C)[C@@H]1OC(=O)/C=C/c1ccccc1 (stereo partly drawn)
inactive: NCI-H23 lung 35.3% | NCI-H322M lung 39.6% | NCI-H460 lung 10.6% | NCI-H522 lung 34.8% | A549/ATCC NSCLC 24.6% | 786-0 renal 18.9%
active: NCI-H226 lung 9.34% | HOP-62 NSCLC 9.18% | COLO 205 colon -8.37%

NC1=Nc2cc(OCCCN3Cc4ccccc4C3)c(OCC3CC3)cc2C12CCCC2
inactive: NCI-H23 lung 77.2% | NCI-H226 lung 80.7% | NCI-H322M lung 91.6% | HOP-62 NSCLC 77% | NCI-H460 lung 69.8% | NCI-H522 lung 39.7% | A549/ATCC NSCLC 64.4% | 786-0 renal 55.6%
active: COLO 205 colon -62.5%

C[N+](C)(CCOC(c1ccccc1)c1ccccc1)CC(=O)OCc1ccccc1
inactive: NCI-H23 lung 101% | NCI-H226 lung 91.8% | NCI-H322M lung 90.6% | HOP-62 NSCLC 97.8% | NCI-H460 lung 110% | NCI-H522 lung 93.8% | A549/ATCC NSCLC 102% | 786-0 renal 105% | COLO 205 colon 103%
